# Assay outcomes deposited in PubChem BioAssay by National Center for Advancing Translational Sciences (NCATS).
# The list is not random: actives were taken first. Their share in the collection is about 9.2%.
# NPC1 prom act: qHTS Assay for NPC1 Promoter Activators; Huh7 NPC1 promoter luciferase reporter, 24 h; Potency, µM (titrated, usually from 9.22 µM), hits mostly activators; actives 2.4% (n = 320,000); also: nearly all actives have a fitted effect of over 60% in size
#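 Luminescence read-out of NPC1 promoter-driven luciferase in stably transfected Huh7 cells; compounds delivered in DMSO and left 24 h at 37C, 5% CO2, qHTS titration format.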
# ELG1 genotox: qHTS screen for small molecules that induce genotoxicity in human embryonic kidney (HEK293T) cells expressing luciferase-tagged ELG1. AID 504466, 2011. Potency, µM (series often up to 46 µM), most hits filed as activators. actives 1.3% (n = 330,000). HEK293T ELG1-luciferase reporter, luminescence, 16 h; also: nearly all actives have a fitted effect of over 60% in size
#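 Genotoxicity was scored as increased ELG1-luciferase reporter signal, measured by ONE-Glo luminescence (30 min, room temperature). Compound or vehicle exposure of the HEK293T reporter cells lasted 16 hr at 37°C.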
# Rab9 promoter act: qHTS Assay for Rab9 Promoter Activators. Huh7 Rab9 promoter-luciferase reporter, luminescence, 24 h. actives 2.8% (n = 320,000). AID 485297, 2010. Potency, µM (highest dose often 9.22 µM), actives largely listed as activators; also: nearly all actives have a fitted effect of over 60% in size
#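 Steps: seed 1500 Huh7 Rab9-luc cells per well, rest 2 h at 37 °C; add compound in DMSO; incubate 24 h; add luciferase reagent, 10 min ambient; read luminescence.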
# SMN2 splice up: qHTS Assay for Enhancers of SMN2 Splice Variant Expression; HEK293 SMN2-luciferase splicing reporter, luminescence, 30-36 h; Potency, µM (series often up to 46.1 µM), most hits filed as activators; actives 2.8% (n = 210,000); AID 1458, 2008; also: nearly all actives have a fitted effect of over 55% in size
#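 HEK293 cells carry an SMN2 minigene-luciferase reporter in which exon 7 inclusion puts luciferase in frame. Cells were seeded at 2000 cells/well, attached for 10-12 hours, then exposed to compounds for 30-36 hours at 37C before ONE-Glo luminescence.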
# ELG1 repair inh: qHTS screen for small molecules that inhibit ELG1-dependent DNA repair in human embryonic kidney (HEK293T) cells expressing luciferase-tagged ELG1 | HEK293T ELG1-luciferase reporter, luminescence, 16 h; DNA damage induced by 5-fluorouridine | Potency, µM (series often up to 46.1 µM), actives largely listed as inhibitors | actives 2.3% (n = 330,000); also: nearly all actives have a fitted effect of over 55% in size
#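 Cells (2,000 per well) received 5-fluorouridine plus test compound or DMSO and were incubated 16 hr at 37 °C, 5% CO2. Luciferase activity was read by luminescence 30 min after ONE-Glo addition; signal suppression marked inhibition of damage-induced ELG1 function.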
# FLuc modulator: qHTS profiling assay for firefly luciferase inhibitor/activator using purifed enzyme and Km concentrations of substrates (counterscreen for miR-21 project); AID 588342, 2011; Potency, µM (titrated, usually from 57.5 µM), most hits filed as inhibitors; actives 6.9% (n = 360,000); purified FLuc, Km substrates, luminescence inhibition; Luciferin 4-monooxygenase (Photinus pyralis), P08659; also: nearly all actives have a fitted effect of over 55% in size
# Target sequence (P08659 whole entry, looked up): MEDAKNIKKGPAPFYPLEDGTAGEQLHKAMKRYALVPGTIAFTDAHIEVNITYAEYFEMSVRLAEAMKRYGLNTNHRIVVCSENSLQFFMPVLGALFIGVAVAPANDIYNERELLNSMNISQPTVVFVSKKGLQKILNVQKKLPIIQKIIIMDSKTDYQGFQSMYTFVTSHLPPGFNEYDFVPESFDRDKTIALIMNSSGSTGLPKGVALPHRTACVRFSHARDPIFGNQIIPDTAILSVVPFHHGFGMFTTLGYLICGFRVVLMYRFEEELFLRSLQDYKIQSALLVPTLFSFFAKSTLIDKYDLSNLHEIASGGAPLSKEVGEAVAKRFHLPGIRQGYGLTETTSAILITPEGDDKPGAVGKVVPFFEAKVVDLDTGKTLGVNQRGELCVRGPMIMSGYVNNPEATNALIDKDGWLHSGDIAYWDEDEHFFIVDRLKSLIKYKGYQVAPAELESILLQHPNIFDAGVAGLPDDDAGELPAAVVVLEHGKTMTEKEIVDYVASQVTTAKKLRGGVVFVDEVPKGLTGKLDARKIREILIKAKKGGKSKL
#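 Biochemical qHTS of compounds, final roughly 60 µM downward over six points, against 10 nM purified firefly luciferase using Km concentrations of substrates (10 uM D-luciferin, 10 uM ATP) in Tris acetate pH 7.5 buffer; luminescence output.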
# Hits are given with their value; . = inactive; ? = inconclusive; / = not tested or not shown. Calls follow the shape of the dose curve; as a rule, active = well fitted curve in the direction sought with a large enough effect; inconclusive = small, poorly fitted or top-dose-only effect, or another doubt; inactive = no such curve, though single readings can be large; an effect the other way counts as inactive or inconclusive.
SMILES,NPC1 prom act,ELG1 genotox,Rab9 promoter act,SMN2 splice up,ELG1 repair inh,FLuc modulator
CC(=O)Oc1ccc2cc(-c3nc4ccccc4n3C)c(=O)oc2c1,?,?,2.82µM,?,?,?
Cc1csc(NC(=O)c2ccc(Br)s2)n1,.,?,.,/,?,4.8µM
CC(C)C(=O)OCC(=O)NCc1ccccc1Cl,?,.,.,.,.,16.9µM
O=C(Nc1ccccn1)c1cc2cc([N+](=O)[O-])ccc2s1,2µM,?,1.4µM,?,?,?
O=C(CSc1nnc(NC(=O)c2ccc(F)cc2)s1)NC1CCCC1,?,?,3.55µM,/,?,2.39µM
Cc1cc2ccccn2c1C(=O)c1ccc(Cl)cc1,.,.,.,.,?,?
Cc1ccc2nc(-c3sc4nc(C)ccc4c3N)[nH]c2c1,3.16µM,?,3.16µM,2.24µM,?,1.2µM
O=C(N/N=C/c1cn(-c2ccccc2)nc1-c1cc2ccccc2o1)c1ccccc1Br,3.2µM,?,?,4.5µM,?,15µM
Cn1ccsc1=NC(=O)c1ccc(OC(F)(F)F)cc1,?,?,4.47µM,/,?,9.53µM
COCc1nc2oc3ccc(C)cc3c(=O)c2cc1C(=O)OC,?,?,1.8µM,/,?,11µM
O=[N+]([O-])c1nn(-c2ccc3c(c2)OCCO3)n(O)c1=NCc1ccc(F)cc1Cl,?,?,2.82µM,3.55µM,?,?
Cc1cccc(OCC(=O)O/N=C(\N)c2ccc(Cl)cc2)c1,.,.,.,.,.,.
CS(=O)(=O)c1ccc2nc(NC(=O)CS(=O)(=O)Cc3ccccc3)sc2c1,.,.,.,.,.,17µM
COc1ccc(CC(=O)OCC(=O)c2ccc(S(=O)(=O)N3CCCCC3)cc2)cc1,.,.,.,/,.,.
COC(=O)c1cccc(Cn2c(Cl)c(/C=N/NC(=O)c3ccco3)sc2=O)c1,.,.,.,/,.,.
O=C(CCn1c(=O)c2cccn2c2cccnc21)N1CCN(c2ccccc2F)CC1,/,/,/,/,/,.
Cc1ccc(NC(=O)c2ccc(NC(=O)C3CCCCC3C(=O)O)cc2)cc1 (stereo not drawn),.,.,.,/,?,17µM
Cc1ccc(OCC(=O)NCc2ccccn2)c(Br)c1,?,?,?,.,?,17µM
CN(C(=O)c1ccc2c(c1)N(Cc1ccccc1F)C(=O)c1ccccc1S2(=O)=O)C1CCCCC1,/,/,/,.,/,.
O=C(CSc1nc2ccccc2c(=O)n1-c1ccc(Cl)cc1)N/N=C/C=C/c1ccccc1[N+](=O)[O-],.,.,.,.,?,.
COc1ccc(C(=O)Nc2nnc(CCc3ccccc3)s2)c(OC)c1,.,.,.,/,.,?
NC(=O)COc1ccc2cc(-c3ccccc3)c(=O)oc2c1,.,?,.,/,?,?
CC1=C(c2ccc(C)c(C)c2)S(=O)(=O)N=C1N1CCC(C(=O)N2CCC(C)CC2)CC1,/,/,/,/,/,.
COc1ccc(/C=N/NC(=O)c2ccc3c(c2)OCCO3)cc1[N+](=O)[O-],.,.,.,.,.,.
Cc1ccc(-c2cc(C(=O)N3CCN(c4ccc(O)cc4)CC3)c3ccccc3n2)cc1,/,.,/,/,?,/
SMILES,NPC1 prom act,ELG1 genotox,Rab9 promoter act,SMN2 splice up,ELG1 repair inh,FLuc modulator
C(=N\Nc1nc2ccccc2[nH]1)/c1cccc2nccnc12,.,?,.,/,?,?
Cc1ccc(CSCc2ccc(C(=O)NCCc3ccc(Cl)cc3)o2)cc1,/,/,/,/,/,.
Cc1ccc(/C(N)=N/OC(=O)Cc2cccc3ccccc23)cc1,.,.,.,.,.,.
COc1ccc(-n2c(SCC(=O)Nc3nc(C)cs3)nnc2-c2ccoc2C)cc1,.,.,.,.,23µM,.
CCOc1ccccc1CNC(=O)c1cn(-c2ccc(OC)cc2)c(=O)c2ccccc12,/,/,/,/,/,9.5µM
CC1CCN(C(=O)CN(Cc2ccc(F)cc2)S(C)(=O)=O)CC1,.,.,.,/,.,.
COC(=O)c1c(NC(=O)c2ccc(OC)cc2OC)sc2c1CCCCC2,/,/,/,.,/,6µM
Cc1ccc(C(=O)NC(=S)Nc2ccccc2N2CCOCC2)cc1C,.,.,.,/,.,.
Cc1ccc(NC(=O)CCNC(=O)c2ccc([N+](=O)[O-])cc2)cc1S(=O)(=O)N(C)C,.,.,.,.,13µM,.
COc1cc(C)cc2oc(=O)c(CC(=O)N3CCN(C(=O)C4COc5ccccc5O4)CC3)c(C)c12 (stereo not drawn),.,.,.,/,?,.
Cc1ccc(S(=O)(=O)N(C(=O)c2ccncc2)c2ccc(OC(=O)c3ccncc3)c3ccccc23)cc1,.,.,.,.,18µM,?
O=C(Nc1ccncc1)c1ccc2c(c1)S(=O)(=O)c1ccccc1C2=O,.,.,.,.,9.2µM,.
COc1ccc(NC(=O)CN2CCN(c3nc(-c4cccc(OC)c4)cs3)CC2)cc1,.,.,.,.,11.6µM,?
COc1ccc2cc3cc(C(=O)N4CCN(c5ccccc5)CC4)oc3nc2c1,.,.,.,.,.,?
Nc1nc2c([nH]c(=S)n2C2OC(CO)C(O)C2O)c(=O)[nH]1 (stereo not drawn),/,/,/,.,/,/
CCC(=O)NNC(=O)CCC(=O)Nc1ccccc1,.,.,.,?,?,.
CC(=O)c1ccc(N2CCN(C(=O)C3CCCN(c4ncnc5c4nc4n5CCCCC4)C3)CC2)cc1 (stereo not drawn),.,.,.,/,2.3µM,.
CCCCn1c(N)c(N(CCOC)C(=O)CSc2ccc([N+](=O)[O-])cc2)c(=O)[nH]c1=O,.,.,.,/,.,.
CC1=CC2C(C(C)C)CCC(C)(O)C2CC1 (stereo not drawn),/,/,/,.,/,/
COC(=O)[C@@]1(Cc2ccccc2)[C@@H]2[C@@H](CC(=O)[C@H]2CC(=O)C(=O)N(C)C)CN1C(=O)c1ccccc1,/,/,/,.,/,/
Cc1ccc2c(CC(=O)NCc3ccccc3)coc2c1C,/,/,/,.,/,.
NC(N)=N/N=C/c1ccc(OCc2ccc(Cl)cc2)cc1,3.55µM,?,?,/,?,6.01µM
CCOc1ccc(NC(=O)/C(C#N)=C\c2ccc(-c3ccc(Cl)cc3)o2)cc1,/,/,/,.,/,.
O=C(NN=C1CCCC1)c1n[nH]c2c1CCC2,.,?,.,/,?,?
Cc1ccccc1N(Cc1cc(=O)[nH]c2ccccc12)C(=O)CCl,.,.,.,/,10.3µM,.
